Compound activity deposited in PubChem BioAssay by National Center for Advancing Translational Sciences (NCATS).
The full list was thinned out, with hits kept by preference.
AMA1 RON2 block = AMA1-RON2 (P. falciparum) interaction inhibition. AlphaScreen AMA1-biotinylated RON2 peptide binding. AID 720542. Potency, µM (titrated, usually from 58.2 µM), actives largely listed as inhibitors. hit rate 0.2% among 360,000; active = well fitted inhibition curve with a large enough effect; inconclusive = small, poorly fitted or top-dose-only effect; inactive = no such curve, though single readings can be large or run the other way; note: nearly all actives have a fitted effect of over 45% in size
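AMA1 (3D7) with his tag at 25 nM final met compounds first, then biotinylated RON2 peptide at 25 nM; detection used donor plus acceptor beads, 10 µg/mL apiece, read by AlphaScreen after 30 min at room temperature.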
Cycloheximide cs = counter-screen hit for Shiga toxin inhibitors, cycloheximide | max response, % | AID 2314 | hit rate 12% among 300,000 | cell reporter, cycloheximide protein synthesis inhibition counterscreen; in the data active = max response mostly above about 13%, no sharp cut-off; inactive = mostly below about 14%; note: read at 38.3 µM for the half of the compounds with a filed dose
Shiga inhibitor = inhibitors of Shiga toxin in Vero cells; AID 2315; Vero cells, Shiga toxin protein synthesis inhibition reporter; inhibition, % at 38.7 µM; hit rate 9.2% among 290,000; in the data active = inhibition mostly above about 28%, no sharp cut-off; inactive = mostly below about 43%
LASV entry inh = Lassa virus entry inhibition. Lassa virus pseudotype entry inhibition, cell reporter. Potency, µM (titrated, usually from 37.9 µM), most hits filed as inhibitors. hit rate 1.2% among 300,000; calls by dose curve; tested in HEK293 cells; note: nearly all actives have a fitted effect of over 50% in size
MARV entry inh = inhibitors of Marburg virus binding or cell entry; Marburg virus pseudotyped entry inhibition, cell reporter; Potency, µM (titrated, usually from 37.8 µM), most hits filed as inhibitors; hit rate 1.8% among 300,000; AID 540276; calls by dose curve; tested in HEK293 cells
Of the large screens only hits and unclear results are named; the others gave an inactive call; ! = not confirmed by another sample.

COc1ccccc1C(=O)C1CCCN(C(=O)c2cnn(C(C)C)c2)C1 (stereo not given)	none (no result: LASV entry inh, MARV entry inh)
CC(C)c1ccc(C2NC(=O)c3n[nH]c(-c4cccs4)c32)cc1 (stereo not given)	none (no result: AMA1 RON2 block, Cycloheximide cs, Shiga inhibitor)
COCCNC(=O)CN(C(=O)Cn1nnc2ccccc21)c1cccc(C)c1C	LASV entry inh inconclusive
CC(=O)Oc1cccc(N2C(=O)C3C4C=CC(C4=C(C)C)C3C2=O)c1 (stereo not given)	none
CC(=O)c1ccc(NC(=O)c2nc(-c3ccccc3)n(-c3ccccc3Cl)n2)cc1	none (no result: AMA1 RON2 block, Cycloheximide cs, Shiga inhibitor)
Cc1cc(NC(=O)CCC(=O)N(CCC(C)C)C(C(=O)NCC2CCCO2)c2ccccc2C)no1 (stereo not given)	none
CCOC(=O)C1CCCN(C(=O)/C(=C/c2ccco2)NC(=O)c2ccccc2)C1 (stereo not given)	none
Cc1nc2ccccn2c1C(=O)NNC(=S)Nc1ccc(Cl)cc1	Shiga inhibitor 19
C=CCN(c1ccccc1Cl)S(=O)(=O)c1cccc(C(=O)NCCc2ccc(OC)cc2)c1	LASV entry inh 12µM, MARV entry inh inconclusive
CCc1nc2ccc(C(=O)Nc3ccc(Cl)c(Cl)c3)cn2c1N(C)Cc1ccc(OC)cc1	none (no result: Cycloheximide cs, Shiga inhibitor, LASV entry inh, MARV entry inh)
O=[N+]([O-])c1ccccc1N/N=C/c1cccc(O)c1O	Cycloheximide cs 30, Shiga inhibitor 115 (no result: LASV entry inh, MARV entry inh)
O=C(Nc1ncc(Cc2ccc(SC(F)F)cc2)s1)c1ccc(OC(F)F)cc1	LASV entry inh inconclusive, MARV entry inh 5.6µM
Cc1cc(C(=O)Nc2ccc(Cl)cc2)c(C)n1Cc1cccs1	Cycloheximide cs 67, Shiga inhibitor 95, LASV entry inh inconclusive, MARV entry inh inconclusive
CC(=O)Oc1ccc2cc(-c3nc4ccccc4n3C)c(=O)oc2c1	Shiga inhibitor 75
CC(CC(=O)O)CC(=O)Nc1cc([N+](=O)[O-])ccc1O (stereo not given)	none
COc1ccc(C2CC(c3cccs3)=NN2C(=O)CCl)cc1OC (stereo not given)	Cycloheximide cs 29.2, Shiga inhibitor 41.7, LASV entry inh inconclusive, MARV entry inh inconclusive
COc1ccc(CCNC(=O)CSc2nc(C)nc3sccc23)cc1OC	MARV entry inh inconclusive
Cc1cccc(-c2nc(C#N)c(NCc3ccco3)o2)c1	Cycloheximide cs 57, Shiga inhibitor 54 (no result: LASV entry inh, MARV entry inh)
Cc1ccc(C)c(OCc2nc3ccccc3n2C)c1	MARV entry inh inconclusive (no result: AMA1 RON2 block, Cycloheximide cs, Shiga inhibitor)
FC(F)(F)c1ccccc1-n1c(-c2cnccn2)n[nH]c1=S	Cycloheximide cs 41, Shiga inhibitor 53, MARV entry inh inconclusive
COc1ccc(C(=O)Nc2nccs2)cc1	Cycloheximide cs 29, LASV entry inh inconclusive (no result: Shiga inhibitor)
O=C(N/N=C/c1ccccc1)NC1CCCCC1	Cycloheximide cs 30.7
COc1cc(NC(=O)Nc2cccc3cccnc23)cc(OC)c1OC	Cycloheximide cs 16 (no result: LASV entry inh, MARV entry inh)
Cc1ccc(-c2[nH]c3ccccc3c2C(C[N+](=O)[O-])c2ccco2)cc1 (stereo not given)	Cycloheximide cs 20, LASV entry inh inconclusive, MARV entry inh inconclusive
Cc1ccc(NC(=O)N2CCCC2)cc1Cl	Cycloheximide cs 38, Shiga inhibitor 84, MARV entry inh inconclusive
CCN1C(=O)NC(c2ccccc2)C(C(=O)OC)=C1C (stereo not given)	none (no result: AMA1 RON2 block, Cycloheximide cs, Shiga inhibitor, LASV entry inh)
S=C(NNc1ccnc2cc(Cl)ccc12)Nc1ccccc1Cl	Cycloheximide cs 23, LASV entry inh inconclusive, MARV entry inh inconclusive
Cc1ccc(/C=C2\SC(=S)N(/N=C/c3cc([N+](=O)[O-])ccc3O)C2=O)o1	Cycloheximide cs 19.3
CC(=O)N1CCN(S(=O)(=O)c2cccc(C(=O)N3CCN(S(=O)(=O)c4c(C)c(C)cc(C)c4C)CC3)c2)CC1	none (no result: Cycloheximide cs, Shiga inhibitor, LASV entry inh, MARV entry inh)
CCN(CC(=O)Nc1cc(Cl)ccc1OC)CC(=O)NC1CCS(=O)(=O)C1 (stereo not given)	AMA1 RON2 block inconclusive (no result: LASV entry inh, MARV entry inh)
O=C1/C(=C\c2cccs2)Sc2ccc3ccccc3c21	AMA1 RON2 block inconclusive, Cycloheximide cs 48, Shiga inhibitor 84, LASV entry inh inconclusive, MARV entry inh inconclusive
O=C1CC(NCCc2ccccc2)C(=O)N1CCc1ccccc1 (stereo not given)	none
CNc1oc(-c2ccc(C)cc2)nc1P(=O)(c1ccccc1)c1ccccc1	LASV entry inh 21µM, MARV entry inh inconclusive
CCN(CC)CCOC(=O)c1cc(Cl)c(N)cc1OC	LASV entry inh inconclusive, MARV entry inh 13µM! (no result: Cycloheximide cs, Shiga inhibitor)
O=C(Nc1ccccc1)Nc1nccs1	Cycloheximide cs 38, Shiga inhibitor 45
CC(Oc1ccc(F)cc1)C(=O)Nc1cc(S(=O)(=O)N2CCOCC2)ccc1N1CCCCC1 (stereo not given)	LASV entry inh inconclusive, MARV entry inh inconclusive (no result: Cycloheximide cs, Shiga inhibitor)
CCOC(=O)c1c(C)nc2c(c1-c1cc(OC)ccc1OC)C(=O)CC(C)(C)C2	none (no result: LASV entry inh, MARV entry inh)
Cc1cc(C)cc(NC(=O)C(=O)NCC(c2ccc3c(c2)OCO3)N2CCOCC2)c1 (stereo not given)	none (no result: AMA1 RON2 block, Cycloheximide cs, Shiga inhibitor, MARV entry inh)
CCOc1ccc(CCNC(=O)c2cc(C)nc3ccccc23)cc1OCC	none
Cn1cc([N+](=O)[O-])c(C(=O)NCC(=O)O)n1	none (no result: LASV entry inh, MARV entry inh)
C[C@@H]1CN([C@@H](C)CO)S(=O)(=O)c2ccc(Br)cc2O[C@H]1CN(C)C(=O)Cc1cccnc1	none (no result: Cycloheximide cs, Shiga inhibitor, LASV entry inh, MARV entry inh)
OC(CNCc1ccc(Cl)cc1)(c1ccccc1)c1ccc(F)cc1 (stereo not given)	MARV entry inh inconclusive
Cc1cc(C)n(CCC(=O)N/N=C/c2ccc(O)cc2O)n1	LASV entry inh inconclusive, MARV entry inh 13µM
O=C(NCCC1=CCCCC1)C1COc2ccccc2O1 (stereo not given)	Cycloheximide cs 20, Shiga inhibitor 54, MARV entry inh inconclusive
O=C(OCC(=O)N1CCCCCC1)c1ccc(F)cc1F	none (no result: Cycloheximide cs, Shiga inhibitor)
O=C(Nc1ccccc1)N1CCc2ccccc2C1	Cycloheximide cs 60, Shiga inhibitor active, LASV entry inh inconclusive
O=C(Nc1nc2ccccc2s1)c1ccc(OCC2CCCO2)cc1 (stereo not given)	Cycloheximide cs 18, Shiga inhibitor 82, LASV entry inh 10µM, MARV entry inh inconclusive
Cc1cc(C)c(NC(=O)CSc2ccc3nnc(CCNC(=O)c4ccccc4)n3n2)c(C)c1	none
Cc1ccc(OCC(=O)Nc2ccc(OCc3cc(=O)n4cccc(C)c4n3)cc2)cc1C	none (no result: AMA1 RON2 block, Cycloheximide cs, Shiga inhibitor, MARV entry inh)
CSc1nc2ccc(NS(=O)(=O)c3cccc(Cl)c3Cl)cc2s1	Cycloheximide cs 17
CCCOc1ccc(/C=N/Nc2ccccc2[N+](=O)[O-])c(OCCC)c1	AMA1 RON2 block inconclusive, Cycloheximide cs 28, LASV entry inh inconclusive
COc1cc(OC)cc(C(=O)NCC(=O)OCc2nc3ccccc3s2)c1	Cycloheximide cs 36.4, Shiga inhibitor 113.0, MARV entry inh inconclusive
COc1ccc(OC)c(-c2csc(NC(=O)CSc3ccc(Br)cc3)n2)c1	LASV entry inh 7.9µM
O=C(Nc1ccc2c(c1)OCO2)c1ccc(CN2CCOCC2)cc1	Cycloheximide cs 40, Shiga inhibitor 60
CC(C)CN(C(=O)COC(=O)c1cc2ccccc2cc1O)c1c(N)n(Cc2ccccc2)c(=O)[nH]c1=O	MARV entry inh inconclusive (no result: Cycloheximide cs, Shiga inhibitor)
CC(=O)CSc1ccc(-c2nc3cc(C)c(C)cc3[nH]2)cn1	LASV entry inh inconclusive, MARV entry inh inconclusive
CCSc1nnc(NC(=O)COc2ccc3ccccc3c2)s1	none
